Measurements taken from PubChem BioAssay (EPA / NIEHS).
Where “and” joins values, the source holds several entries; their conditions need not be identical. Equal entries are not always repeated. Records with an inconclusive call do not appear. Calls of active or inactive are those of the source. Rule for the calls, unless noted: active = hit-call score of the fitted dose curve at least 0.9, where 1 is the maximum; inconclusive = response in the unintended direction; inactive = score below 0.9.

How the values were obtained:
[1] = read-out: sulfotransferase (SULT2A), SULT2A1 (gene 6822); assay: CLD_SULT2A_48hr: CellzDirect (CLD) Gene Expression Assay for sulfotransferase (SULT2A) at 48 hours (AID 2283710);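 note: hits raise SULT2A1 transcript above the 0.2% DMSO vehicle baseline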
Procedure, shortened: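 Primary human hepatocytes (two donor preparations) dosed daily for two days with chemicals at multiple concentrations, vehicle 0.2% DMSO; SULT2A1 mRNA induction at 48 h by quantitative nuclease protection assay, chemiluminescent read-out, fitted for gain of signal versus DMSO.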

[2] = read-out: HMG-CoA synthase (HMGCS2), HMGCS2 (gene 3158); assay: CLD_HMGCS2_48hr: CellzDirect (CLD) Gene Expression Assay for HMG-CoA synthase (HMGCS2) at 48 hours (AID 2283711)
Procedure, shortened: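 Primary human hepatocytes from two donors dosed daily for two days, 0.2% DMSO vehicle. HMGCS2 mRNA measured 48 h after dosing by quantitative nuclease protection assay with chemiluminescent read-out; induction fitted relative to DMSO, cytotoxicity flagged by microscopy.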

[3] = STM_H9_OrnithineISnorm_perc: Stemina devTOX quickPredict H9 human embryonic stem cell (hESC)-based Assay for Ornithine (ORN) Metabolite Biomarker, Normalized (AID 2283712; active = hit-call score of the fitted dose curve at least 0.9, where 1 is the maximum; inactive = score below 0.9;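 note: ornithine released into spent medium during last day measured by mass spectrometry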)
Procedure, shortened: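 H9 human embryonic stem cells kept pluripotent receive test chemical over 72 h, refreshed daily by media exchange. Media from the closing 24 h is deproteinized and analysed by UPLC-HRMS on an amide column; ornithine signal is scaled to labelled standard and vehicle.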

[4] = STM_H9_CystineISnorm_perc: Stemina devTOX quickPredict H9 human embryonic stem cell (hESC)-based Assay for Cystine (CYSS) Metabolite Biomarker, Normalized (AID 2283713; active = hit-call score of the fitted dose curve at least 0.9, where 1 is the maximum; inactive = score below 0.9)
Procedure, shortened: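 H9 hESC, pluripotent; compound 72h, re-dosed q24h with medium change. Last-24h medium → 40% acetonitrile deproteinization → UPLC-HRMS. CYSS area / C13-CYSS standard, then % of 0.1% DMSO median.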

[5] = STM_H9_OrnCyssISnorm_ratio: Stemina devTOX quickPredict H9 human embryonic stem cell (hESC)-based Assay for Ornithine (ORN):Cystine (CYSS) Ratio (AID 2283714)
Procedure, shortened: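 Steps: H9 hESCs in pluripotent state dosed 72h, medium plus compound renewed every 24h; conditioned medium from the final 24h deproteinized in 40% acetonitrile; ORN and CYSS quantified by UPLC-HRMS with C13 spike-ins; ratio relative to vehicle.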

[6] = CEETOX_H295R_MTT_cell_viability: Viability Assessment in the CeeTox HT-H295R MTT Assay (AID 2283718; active = hit-call score of the fitted dose curve at least 0.9, where 1 is the maximum; inactive = score below 0.9;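 for AC50: curve fitted both ways so AC50 may mark viability loss or gain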)
Procedure, shortened: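 MTT reduction (0.5 mg/ml, 4 h at 37 C; absorbance at 570 and 650 nm) gave viability as background-corrected percent change versus controls. H295R cells had 48 h forskolin (10 uM) prestimulation, then 48 h chemical exposure at 0.1% DMSO.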

[7] = biological target: Luciferin 4-monooxygenase (Photinus pyralis) (UniProt P08659); assay: CCTE_Simmons_QuantiLum_inhib_2: CCTE's Firefly Luciferase Inhibition Assay, Simmons Lab (AID 2283767)
Luciferin 4-monooxygenase (Photinus pyralis), sequence (P08659 whole entry, looked up): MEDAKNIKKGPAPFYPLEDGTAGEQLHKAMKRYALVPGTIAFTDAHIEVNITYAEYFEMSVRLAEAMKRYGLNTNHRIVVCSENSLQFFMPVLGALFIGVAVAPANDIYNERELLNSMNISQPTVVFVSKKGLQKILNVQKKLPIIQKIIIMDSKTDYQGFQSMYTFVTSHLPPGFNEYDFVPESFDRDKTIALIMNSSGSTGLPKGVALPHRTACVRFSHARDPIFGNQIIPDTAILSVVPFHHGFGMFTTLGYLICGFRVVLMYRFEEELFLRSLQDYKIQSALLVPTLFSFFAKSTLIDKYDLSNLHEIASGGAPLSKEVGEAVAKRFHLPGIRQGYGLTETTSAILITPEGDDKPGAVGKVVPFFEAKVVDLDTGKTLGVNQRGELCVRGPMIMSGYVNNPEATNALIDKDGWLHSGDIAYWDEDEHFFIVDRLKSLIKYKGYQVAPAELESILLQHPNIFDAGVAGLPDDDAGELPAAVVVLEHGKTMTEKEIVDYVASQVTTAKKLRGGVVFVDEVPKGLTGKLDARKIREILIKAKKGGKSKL
Procedure, shortened: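 Luminescence loss relative to DMSO vehicle defines inhibition; detection reagent containing 150 uM D-luciferin and 147 uM dATP (final, pH 7.8) is injected immediately before each read. Enzyme is preincubated with an 8-point titration (5 nM–87.5 uM final) for 30 min at 37C.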

[8] = Tanguay_ZF_120hpf_ActivityScore_legacy: (Legacy) Oregon State University Tanguay Lab 120 Hour Post-fertilization zebrafish Assay Score for Activity (AID 2283742);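 for AC50: dechorionated Tropical 5D wild-type zebrafish embryos held singly per well; static exposure from 6 hpf until 120 hpf at 28 °C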
Procedure, shortened: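 Embryos are staged, enzymatically dechorionated at 4 hpf, placed individually at 6 hpf, then held in test chemical (0.64% DMSO) at 28C until 120 hpf. Mortality and malformations are scored by brightfield, with non-mortality endpoints skipped for dead embryos.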

[9] = tested on: chicken Androgen Receptor (AR), gene 422165; assay: ATG_chAR_XSP1: Attagene TRANS-FACTORIAL Multi-Species (XSP1) HepG2 Assay for chicken Androgen Receptor (AR) (AID 2283768)
Procedure, shortened: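 HepG2 cells transiently transfected with multiplexed GAL4-UAS reporter units expressing chimeric chicken AR-Gal4; 3 nM 6-alpha-fluorotestosterone for partial AR stimulation; 24 h after dosing, reporter mRNA by RT-PCR and capillary electrophoresis, gain-of-signal versus DMSO.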

[10] = tested on: zebrafish Androgen Receptor (AR), gene 100005148; assay: ATG_zfAR_XSP1: Attagene TRANS-FACTORIAL Multi-Species (XSP1) HepG2 Assay for zebrafish Androgen Receptor (AR) (AID 2283771)
Procedure, shortened: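 HepG2 cells were transiently transfected with a zebrafish AR-GAL4 reporter system and partially stimulated with 3 nM 6-alpha-fluorotestosterone. Reporter mRNA was measured after 24 h dosing by RT-PCR with capillary electrophoresis, and gain-of-signal was fitted relative to DMSO.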

[11] = tested on: zebrafish Estrogen Receptor (ESR2B), gene 317733; assay: ATG_zfER2b_XSP1: Attagene TRANS-FACTORIAL Multi-Species (XSP1) HepG2 Assay for zebrafish Estrogen Receptor (ESR2B) (AID 2283773)
Procedure, shortened: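 Gain-of-signal endpoint relative to DMSO: reporter transcript levels quantified by RT-PCR and capillary electrophoresis after 24 h compound exposure of HepG2 cells expressing a zebrafish ER2b-Gal4 chimera.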

[12] = biological target: zebrafish Estrogen Receptor (ESR1), esr1 (gene 259252) (UniProt P57717); assay: ATG_zfER1_XSP1: Attagene TRANS-FACTORIAL Multi-Species (XSP1) HepG2 Assay for zebrafish Estrogen Receptor (ESR1) (AID 2283772)
zebrafish Estrogen Receptor (ESR1), esr1 (gene 259252), sequence (P57717 whole entry, looked up, the tested form may be a part): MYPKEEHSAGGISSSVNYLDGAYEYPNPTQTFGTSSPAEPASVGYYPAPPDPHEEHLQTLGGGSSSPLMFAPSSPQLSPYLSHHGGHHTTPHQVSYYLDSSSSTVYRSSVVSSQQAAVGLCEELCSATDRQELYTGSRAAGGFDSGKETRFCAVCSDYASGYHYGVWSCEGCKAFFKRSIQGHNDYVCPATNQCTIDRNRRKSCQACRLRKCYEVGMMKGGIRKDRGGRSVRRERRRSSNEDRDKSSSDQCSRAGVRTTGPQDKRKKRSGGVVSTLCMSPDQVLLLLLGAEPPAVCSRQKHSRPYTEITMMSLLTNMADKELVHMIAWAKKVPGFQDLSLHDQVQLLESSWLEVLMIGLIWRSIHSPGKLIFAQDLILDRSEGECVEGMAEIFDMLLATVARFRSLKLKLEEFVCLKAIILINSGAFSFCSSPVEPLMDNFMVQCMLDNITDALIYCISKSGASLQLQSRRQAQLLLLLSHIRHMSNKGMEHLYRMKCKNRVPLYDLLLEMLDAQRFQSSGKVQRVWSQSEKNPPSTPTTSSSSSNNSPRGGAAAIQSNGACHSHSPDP
Procedure, shortened: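 Readout: fluorescent reporter mRNA, RT-PCR plus FAM labelling, HpaI digest, capillary electrophoresis; gain-of-signal fit vs DMSO. HepG2, transient multi-reporter TRANS (NR-GAL4 chimera), 24 h chemical exposure, 3 nM 6-alpha-fluorotestosterone co-added.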

[13] = ArunA_Migration_hNP: ArunA Biomedical's Oris Neuroprogenitor (hNP) Cell Migration Assay (AID 2283754)
Procedure, shortened: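 Human H9-derived hNP1 neuroprogenitors on Matrigel with LIF/bFGF, plated around seeding stoppers for 16 h at 37C; stoppers removed at start of 72 h chemical exposure. Calcein-AM staining, fluorescence 494/517 nm in detection zone; loss-of-signal vs DMSO; cytochalasin D control.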

[14] = ArunA_Migration_hNC: ArunA Biomedical's Oris Neural Crest (hNC) Cell Migration Assay (AID 2283755)
Procedure, shortened: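 Human H9-derived neural crest stem cells, 60,000/well on Matrigel, 16 h at 37C, then 72 h chemical exposure after seeding-stopper removal. Migration into detection zone read as calcein-AM fluorescence (ex494/em517), relative to DMSO.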

[15] = ArunA_NOG_NucleusCount: ArunA Biomedical's Neurite Outgrowth (NOG) Assay for Nucleus Count (AID 2283756)
Procedure, shortened: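 Human H9-derived differentiated neurons were exposed for 48 h right after seeding. Hoechst-stained nuclei gated by size and intensity were counted by automated high-content imaging as viable neurons. Loss of signal vs DMSO.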

[16] = ArunA_NOG_NeuritesPerNeuron: ArunA Biomedical's Neurite Outgrowth (NOG) Assay for Neurites Per Neuron (AID 2283758)
Procedure, shortened: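 Differentiated human H9-derived neurons exposed to chemicals for 48 h from seeding, then stained with Hoechst and βIII-tubulin/DyLight 488. Automated imaging counted neurites (processes >10 um) per valid neuron; loss of signal versus DMSO scored.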

[17] = ArunA_NOG_BranchPointsPerNeurite: ArunA Biomedical's Neurite Outgrowth (NOG) Assay for Branch Points Per Neurite (AID 2283759)
Procedure, shortened: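 Automated image analysis traced neurites (processes >10 um) from valid cell bodies after Hoechst and βIII-tubulin staining. hNN cells from H9 embryonic stem cells, 48 h exposure. Fitted bidirectionally against DMSO.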

Compound: O=C(O)CCCOc1ccc(Cl)cc1Cl
- outcome [1]: inactive
- outcome [2]: inactive

Compound: CC(C)(C)C(O)/C(=C\c1ccc(Cl)cc1Cl)n1cncn1 (centres undefined)
- outcome [1]: inactive
- AC50 [3]: 69.4 µM (active)
- AC50 [4]: 79.6 µM (active)
- AC50 [5]: 74.4 µM (active)
- outcome [6]: inactive

Compound: O=C(Nc1ccccc1)Nc1cnns1
- AC50 [1]: 6.28 µM (active)
- outcome [3]: inactive
- AC50 [4]: 58.7 µM (active)
- AC50 [5]: 58.3 µM (active)
- AC50 [6]: 65.5 µM (active)
- outcome [7]: inactive

Compound: Cc1[nH]c(=O)n(C(C)(C)C)c(=O)c1Cl
- outcome [1]: inactive
- outcome [3]: inactive
- outcome [4]: inactive

Compound: CC(C)(C)C(O)C(Oc1ccc(Cl)cc1)n1cncn1 (centres undefined)
- AC50 [1]: 7.18 µM (active)
- outcome [2]: inactive
- outcome [3]: inactive
- AC50 [4]: 20.4 µM (active)
- AC50 [5]: 28.3 µM (active)
- outcome [6]: inactive
- AC50 [8]: 26.3 µM (active) and 43 µM (active) and 47 µM (active)

Compound: O=C(O)C(F)(F)C(F)(F)C(F)(F)C(F)(F)C(F)(F)C(F)(F)C(F)(F)F
- outcome [1]: inactive
- AC50 [2]: 35.5 µM (active)
- outcome [3]: inactive
- outcome [4]: inactive

Compound: CNC(=O)/C=C(\C)OP(=O)(OC)OC
- outcome [1]: inactive
- outcome [2]: inactive
- outcome [6]: inactive
- outcome [7]: inactive

Compound: Cc1cc(C)nc(NC(=O)NS(=O)(=O)c2ccccc2C(=O)OC2COC2)n1
- outcome [1]: inactive
- outcome [2]: inactive

Compound: COC(=O)c1ccccc1S(=O)(=O)NC(=O)Nc1nc(C)nc(OC)n1
- outcome [1]: inactive

Compound: CC1(C)C(C=C(Cl)Cl)C1C(=O)OC(C#N)c1ccc(F)c(Oc2ccccc2)c1 (centres undefined)
- outcome [1]: inactive
- outcome [2]: inactive
- outcome [3]: inactive
- outcome [4]: inactive
- outcome [6]: inactive
- outcome [9]: inactive
- outcome [10]: inactive
- AC50 [11]: 35.5 µM (active)

Compound: Oc1ccc(Cl)cc1Cc1ccccc1
- outcome [1]: inactive
- outcome [2]: inactive
- outcome [3]: inactive
- outcome [4]: inactive
- outcome [5]: inactive
- outcome [6]: inactive
- outcome [7]: inactive
- outcome [12]: inactive
- AC50 [11]: 3.36 µM (active)

Compound: O=C(NC(=O)c1c(F)cccc1F)Nc1ccc(OC(F)(F)C(F)OC(F)(F)F)c(Cl)c1 (centres undefined)
- outcome [1]: inactive
- outcome [2]: inactive
- outcome [3]: inactive
- outcome [4]: inactive
- AC50 [6]: 1.97 µM (active)

Compound: C#CCN1C(=O)COc2cc(F)c(N3C(=O)C4=C(CCCC4)C3=O)cc21
- AC50 [1]: 3.49 µM (active)
- AC50 [3]: 84.1 µM (active)
- AC50 [4]: 79.6 µM (active)
- AC50 [5]: 93 µM (active)
- outcome [6]: inactive
- outcome [8]: inactive

Compound: COC(=O)c1ccccc1S(=O)(=O)NC(=O)N(C)c1nc(C)nc(OC)n1
- outcome [1]: inactive

Compound: CC1(c2ccc(Oc3ccccc3)cc2)OC(=O)N(Nc2ccccc2)C1=O (centres undefined)
- AC50 [1]: 1.89 µM (active)
- outcome [2]: inactive
- AC50 [3]: 4.54 µM (active)
- AC50 [4]: 2.42 µM (active)
- AC50 [5]: 3.15 µM (active)
- outcome [8]: inactive
- outcome [7]: inactive

Compound: O=S1OCC2C(CO1)C1(Cl)C(Cl)=C(Cl)C2(Cl)C1(Cl)Cl (centres undefined)
- outcome [1]: inactive
- AC50 [3]: 36.1 µM (active)
- AC50 [4]: 82 µM (active)
- AC50 [5]: 77.1 µM (active)
- outcome [10]: inactive
- AC50 [11]: 4.8 µM (active)

Compound: O=S(=O)(O)C(F)(F)C(F)(F)C(F)(F)C(F)(F)C(F)(F)C(F)(F)C(F)(F)C(F)(F)F
- outcome [1]: inactive
- outcome [2]: inactive
- outcome [3]: inactive
- outcome [4]: inactive
- outcome [5]: inactive
- outcome [13]: inactive
- outcome [14]: inactive
- AC50 [15]: 0.649 µM (active)
- AC50 [16]: 1.02 µM (active)
- outcome [17]: inactive
- outcome [7]: inactive
- AC50 [9]: 148 µM (active)
- outcome [11]: inactive
